Data published in PubChem BioAssay AID1053133 (Broad Institute, 2014).
Out of some 89,000 compounds screened, about 10 (0.01%) were called active. Inconclusive results (about 10%) are left out. Cut-off read from the data, not from the text of the source: active = activity change below about -37% (passing the limit was not always enough); inconclusive = no clear call, values can overlap the other calls; tested in A549 cells. Not all results are given here.

assay: Vaccinia orthopox stage-specific inhibition, primary screen, cell-based, single point (AID 1053133); conditions: Vaccinia-infected cells, mCherry/Venus stage reporter fluorescence, stronger effect = lower value, concentration not given here; activity change (Venus): measured here: Venus reporter, other viral stage

With `CCS(=O)(=O)Nc1ccc2c(c1)C(=O)N(C)[C@H]1CC[C@H](CC(=O)NCc3ccccc3F)O[C@H]1CO2` as the compound, how does the activity change (Venus) read?
The activity change (Venus) was 8.23%.

What about the activity change (mCherry) of the same compound?
Its activity change (mCherry) is -6.34% (inactive).

Which activity change (Venus) does the source give for `O=C(C[C@H]1C=C[C@H](NC(=O)CC2CC2)[C@@H](CO)O1)NCc1ccccc1` here?
The activity change (Venus) was 4.6%.

And the activity change (mCherry)?
The activity change (mCherry) was 4.83% (inactive).

Which results are given for `Cc1noc(C)c1NC(=O)N[C@@H]1CC[C@H](CCNC(=O)C2CCC2)O[C@@H]1CO`?
activity change (Venus): 3.06%; activity change (mCherry): -10.7% (inactive)

Which activity change (Venus) does the source give for `CO[C@H]1CN(C)C(=O)c2ccc(NC(=O)C3CC3)cc2OC[C@@H](C)N(Cc2ccc(F)cc2)C[C@@H]1C` here?
Its activity change (Venus) is -14.9%.

And the activity change (mCherry)?
Its activity change (mCherry) is -29.4% (inactive).

For `CC(=O)N1[C@@H]2Cn3c(ccc(C4=CCCC4)c3=O)[C@H]1[C@@H](C(=O)NC1CCC1)[C@@H]2CO`, which activity change (Venus) is on record?
Its activity change (Venus) is 2.6%.

And the activity change (mCherry)?
Its activity change (mCherry) is 11.3% (inactive).

For `O=C(Cc1cccnc1)N1CC(=O)N2[C@H](CO)[C@H](c3ccc(C#CC4CCCC4)cc3)[C@@H]2C1`, which activity change (Venus) is on record?
Its activity change (Venus) is -12.7%.

What about the activity change (mCherry) of the same compound?
The activity change (mCherry) was -12.6% (inactive).

For `O=C(N[C@@H]1CC[C@H](CCn2cc(-c3ccccn3)nn2)O[C@@H]1CO)c1ccccc1`, which activity change (Venus) is on record?
The activity change (Venus) was -0.983%.

What about the activity change (mCherry) of the same compound?
Its activity change (mCherry) is 0.892% (inactive).

For `O=C(NC[C@H]1CC[C@H]2[C@H](CN2Cc2cccc(Cl)c2)O1)C1CC1`, which activity change (Venus) is on record?
The activity change (Venus) was 6.08%.

And the activity change (mCherry)?
Its activity change (mCherry) is 4.96% (inactive).

Which results are given for `CN(C)C(=O)c1cccc(-c2ccc3c(c2)[C@@H]2[C@@H](CCN2Cc2nccs2)[C@@H](CO)N3)c1`?
activity change (Venus): -3.17%; activity change (mCherry): -14.5% (inactive)

Which activity change (Venus) does the source give for `O=C(C[C@@H]1CC[C@@H]2[C@H](COC[C@H](O)CN2Cc2ccc(F)cc2)O1)NCc1ccncn1` here?
The activity change (Venus) was 9.14%.

And the activity change (mCherry)?
Its activity change (mCherry) is 13.7% (inactive).

For `CN1CCN(C(=O)C[C@H]2CC[C@H]3[C@@H](COC[C@H](O)CN3CC3CCCC3)O2)CC1`, which activity change (Venus) is on record?
Its activity change (Venus) is -10.7%.

And the activity change (mCherry)?
Its activity change (mCherry) is -14.5% (inactive).

Which activity change (Venus) does the source give for `CCCc1cn(CC[C@@H]2CC[C@@H](NC(=O)CCN3CCCCC3)[C@H](CO)O2)nn1` here?
Its activity change (Venus) is 6.3%.

And the activity change (mCherry)?
The activity change (mCherry) was 4.68% (inactive).

With `COc1ccc(-c2cn(CC[C@H]3CC[C@@H](NC(=O)CCN4CCCCC4)[C@H](CO)O3)nn2)cc1` as the compound, how does the activity change (Venus) read?
The activity change (Venus) was 12%.

And the activity change (mCherry)?
Its activity change (mCherry) is 0.142% (inactive).

What does the source list for `N#C[C@@H]1[C@H](c2ccccc2-c2cccc(F)c2)[C@@H](CO)N1C(=O)CN1CCOCC1`?
activity change (Venus): 4.69%; activity change (mCherry): 12.6% (inactive)

For `CO[C@H]1CN(C)C(=O)c2ccc(NC(=O)c3ccccc3F)cc2OC[C@H](C)N(C(=O)c2ccccc2F)C[C@H]1C`, which activity change (Venus) is on record?
Its activity change (Venus) is 2.58%.

And the activity change (mCherry)?
Its activity change (mCherry) is -1.92% (inactive).

For `Cc1cc(C(=O)Nc2ccc3c(c2)C(=O)N(C)[C@@H]2CC[C@@H](CC(=O)NC4CCCC4)O[C@@H]2CO3)no1`, which activity change (Venus) is on record?
Its activity change (Venus) is 8.29%.

And the activity change (mCherry)?
The activity change (mCherry) was 8.19% (inactive).

Which results are given for `O=C(C[C@@H]1CC[C@@H]2[C@H](COC[C@H](O)CN2C(=O)Nc2cccc(Cl)c2)O1)NCCCN1CCOCC1`?
activity change (Venus): 5.06%; activity change (mCherry): 10% (inactive)

With `CCC(=O)N1CCC2(CC1)CN(S(C)(=O)=O)[C@@H](CO)c1c2c2ccc(OC)cc2n1C` as the compound, how does the activity change (Venus) read?
The activity change (Venus) was 7.75%.

And the activity change (mCherry)?
The activity change (mCherry) was 14.3% (inactive).

For `CC(C)CC#Cc1ccc2c(c1)O[C@H](CN(C)C(=O)Cc1cccnc1)[C@H](C)CN([C@@H](C)CO)S2(=O)=O`, which activity change (Venus) is on record?
The activity change (Venus) was -21.5%.

What about the activity change (mCherry) of the same compound?
The activity change (mCherry) was -32.3% (inactive).

With `O=C(Cc1ccccn1)N[C@H]1CC[C@H](CCn2cc(-c3ccc(F)cc3)nn2)O[C@H]1CO` as the compound, how does the activity change (Venus) read?
Its activity change (Venus) is 1.48%.

What about the activity change (mCherry) of the same compound?
The activity change (mCherry) was 5.56% (inactive).

Which results are given for `NCC[C@@H]1CC[C@@H](NC(=O)C2CCCC2)[C@H](CO)O1`?
activity change (Venus): 0.29%; activity change (mCherry): -7.04% (inactive)

What does the source list for `COc1ccc(NC(=O)Nc2ccc3c(c2)C(=O)N([C@@H](C)CO)C[C@H](C)[C@H](CN(C)S(=O)(=O)c2ccccc2)OCCCC[C@@H](C)O3)cc1`?
activity change (Venus): -1.69%; activity change (mCherry): -0.413% (inactive)

Which results are given for `C[C@@H]1CN([C@H](C)CO)C(=O)c2cc(-c3ccccc3)cnc2O[C@H]1CN(C)C(=O)NC1CCCC1`?
activity change (Venus): -2.73%; activity change (mCherry): 1.1% (inactive)

Which activity change (Venus) does the source give for `CCC(=O)N1CCC2(CC1)CN(Cc1cc(F)ccc1F)[C@@H](CO)c1c2c2ccc(OC)cc2n1C` here?
Its activity change (Venus) is -2.18%.

And the activity change (mCherry)?
Its activity change (mCherry) is 15.8% (inactive).

Which activity change (Venus) does the source give for `O=C(C[C@H]1CC[C@@H]2[C@H](COC[C@H](O)CN2C(=O)c2ccc3c(c2)OCO3)O1)NC1CCC1` here?
Its activity change (Venus) is 9.5%.

And the activity change (mCherry)?
The activity change (mCherry) was 3.32% (inactive).

For `O=C(Nc1ccccc1F)N[C@H]1CC[C@@H](CCNS(=O)(=O)c2ccc(F)cc2)O[C@@H]1CO`, which activity change (Venus) is on record?
The activity change (Venus) was -12.7%.

What about the activity change (mCherry) of the same compound?
The activity change (mCherry) was -16.7% (inactive).

Which activity change (Venus) does the source give for `O=C(C[C@H]1C=C[C@H](NC(=O)Nc2cc(F)ccc2F)[C@H](CO)O1)Nc1ccccc1` here?
The activity change (Venus) was -0.0195%.

What about the activity change (mCherry) of the same compound?
Its activity change (mCherry) is -4.16% (inactive).

What does the source list for `COc1ccc2c3c(n(C)c2c1)[C@@H](CO)N(C(=O)c1ccc(F)cc1)CC31CN(C(=O)c2ccc(F)cc2)C1`?
activity change (Venus): -9%; activity change (mCherry): -10.3% (inactive)

For `COc1cccc(-c2ccc(CC[C@H]3O[C@H]4CC[C@@H](CO)O[C@H]4C[C@@H]3NS(C)(=O)=O)cc2)c1`, which activity change (Venus) is on record?
The activity change (Venus) was -32%.

And the activity change (mCherry)?
Its activity change (mCherry) is -32.8% (inactive).
